Source: PubChem BioAssay (several laboratories)
Only some compounds are listed: those with a hit (about 4% of all), similar ones and a draw of the others.
RecA splice inh – Mtb RecA intein splicing inhibitors, primary screen, biochemical, fluorescence, HTS | Protein RecA (Mycobacterium tuberculosis (strain ATCC 25618 / H37Rv)), P9WHJ3 | cell-free RecA intein splicing | inhibition, % (test concentration not listed) | actives 0.75% (n = 290,000) | AID 2221, 2009; in the data active = inhibition above about 30%
Mtb FBA inh – Mtb FBA enzyme inhibitors, primary screen, biochemical, fluorescence, strain H37Rv; Fructose-bisphosphate aldolase (Mycobacterium tuberculosis (strain ATCC 25618 / H37Rv)), …; purified M. tuberculosis FBA, fluorescence read-out; inhibition, % at 1 µM; actives 2.3% (n = 360,000); AID 588726, 2011; in the data active = inhibition above about 27%
GDH-TPI counter-1 – GDH-TPI coupling enzyme inhibitors, primary screen, artefact control for M. tuberculosis FBA inhibitor project, biochemical, absorbance, full deck | GDH-TPI coupled enzyme counterscreen, NADH absorbance | inhibition, % at 4.8 µM | actives 1.2% (n = 360,000) | AID 588335, 2011; in the data active = inhibition above about 30%
Mtb bLac sens – beta-lactam sensitization of Mtb H37Rv, H37Rv | actives 0.27% (n = 330,000) | inhibition, % at 25 µM | AID 434955, 2010 | M. tuberculosis H37Rv growth with meropenem, percent inhibition;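 also: growth measured after seven days incubation then overnight dye step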
UGM FP inh – M. tuberculosis UGM enzyme inhibitors, primary screen, biochemical, fluorescence polarization, single point; purified UGM, fluorescence polarization probe displacement; actives 0.06% (n = 320,000); UDP-galactopyranose mutase (Mycobacterium tuberculosis (strain ATCC 25618 / H37Rv)), …; inhibition, % at 10 µM; in the data active = inhibition above about 10%, passing the limit was not always enough
Target sequence (P9WIQ1 whole entry, looked up): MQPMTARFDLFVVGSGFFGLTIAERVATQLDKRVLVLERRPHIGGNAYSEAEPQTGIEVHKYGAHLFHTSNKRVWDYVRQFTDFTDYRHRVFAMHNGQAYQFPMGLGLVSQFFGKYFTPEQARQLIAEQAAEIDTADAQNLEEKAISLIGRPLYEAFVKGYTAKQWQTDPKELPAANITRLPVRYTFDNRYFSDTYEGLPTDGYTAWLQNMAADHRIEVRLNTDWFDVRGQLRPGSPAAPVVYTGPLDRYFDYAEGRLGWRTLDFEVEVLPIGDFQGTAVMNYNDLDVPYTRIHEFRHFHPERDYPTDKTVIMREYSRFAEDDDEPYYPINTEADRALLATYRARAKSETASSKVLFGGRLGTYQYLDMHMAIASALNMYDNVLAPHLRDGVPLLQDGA
Rv3671c protease – Rv3671c serine protease inhibitors, primary screen, biochemical, fluorescence polarization, M. tuberculosis H37Rv | P9WHR9 | AID 2606, 2010 | inhibition, % at 5.96 µM | actives 0.048% (n = 320,000); in the data active = inhibition above about 38%;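 also: extracellular domain of Rv3671c used as enzyme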
Mtb FBA confirm – M. tuberculosis aldolase blockers, biochemical, fluorescence, strain H37Rv, confirmation. AID 651616, 2012. purified M. tuberculosis FBA, fluorescence read-out. shares compounds with Mtb FBA inh. inhibition, % at 1 µM. actives 78% (n = 5,600); in the data active = inhibition above about 27%
GDH-TPI counter-2 – GDH-TPI coupling enzyme inhibitors, artefact control for M. tuberculosis FBA inhibitor project, biochemical, fluorescence, high throughput; AID 652141, 2013; shares compounds with Mtb FBA inh; inhibition, % at 1 µM; GDH-TPI coupled enzyme counterscreen; actives 81% (n = 5,600); in the data active = inhibition above about 10%
GDH-TPI DR – GDH-TPI coupling enzyme inhibitors, dose response, artefact control for M. tuberculosis FBA inhibitor project, biochemical, fluorescence, IC50; shares compounds with Mtb FBA inh; GDH-TPI coupled enzyme assay, artifact counterscreen; IC50, µM; actives 79% (n = 170)
Large screens that a line does not name were inactive (follow-up assays come after a bar, where shown). Unless noted, no rule for the calls is given here.

N#C/C(=C\c1c(Oc2ccc(Cl)cc2)nc2ccccn2c1=O)C(=O)NC1CCS(=O)(=O)C1 (configuration not stated)	Mtb FBA inh 86 | Mtb FBA confirm active | GDH-TPI counter-2 182
COc1ccc(/C=N/NC(=O)c2nc(-c3ccccc3)n(-c3ccccc3)n2)c(O)c1	none
Cc1nc2cc(-c3ccccc3)[nH]n2c(=O)c1C	Mtb FBA inh 33.4 | Mtb FBA confirm 95.0 | GDH-TPI counter-2 62.3
COc1ccc(CNC(=S)N/N=C/c2ccc(OC)c(OC)c2)cc1	none
COc1ccccc1C(=O)Nc1cccc(NC(=O)c2ccccc2OC)n1	none (no result: RecA splice inh)
Cc1cc(OCC(=O)N2CCC(O)CC2)c2c(C)cc(=O)oc2c1	Mtb FBA inh 100 | Mtb FBA confirm 142 | GDH-TPI counter-2 105
NC(=O)CN(c1ccc(Cl)cc1)S(=O)(=O)c1ccccc1	none
CCSc1nc(-c2ccc(OC)cc2)cc(-c2ccccc2)c1C#N	none
COc1cc2cc(C(=O)O)[nH]c2c(OC)c1OC	Mtb FBA inh 35 | Mtb FBA confirm 112 | GDH-TPI counter-2 74
CC(C)N(C(=O)COC(=O)c1cc(Cl)cc(Cl)c1N)C(C)C	Mtb FBA inh 80 | Mtb FBA confirm inactive | GDH-TPI counter-2 inactive
CCOC(=O)C1=C(C)NC2=C(C(=O)CC(C)(C)C2)C1c1cccc(C)n1 (configuration not stated)	Mtb FBA inh 37 | Mtb FBA confirm 174 | GDH-TPI counter-2 159
Cc1cc(OCC(=O)NCc2ccncc2)c2c3c(c(=O)oc2c1)CCC3	none
Cn1c(=O)c2cc(NC(=S)NC3CC3)ccc2n1Cc1ccccc1	Mtb FBA inh 41 (no result: RecA splice inh, Mtb bLac sens, UGM FP inh, Rv3671c protease) | Mtb FBA confirm inactive | GDH-TPI counter-2 inactive
Nc1cccc2cc(S(=O)(=O)O)ccc12	Mtb FBA inh 39 (no result: RecA splice inh, Mtb bLac sens, UGM FP inh, Rv3671c protease) | Mtb FBA confirm inactive | GDH-TPI counter-2 inactive
CC1(C(=O)O)CCN1C(=O)c1cccc(OC(F)(F)F)c1 (configuration not stated)	none (no result: RecA splice inh, Mtb bLac sens, UGM FP inh, Rv3671c protease)
O=C(Nc1nccs1)c1ccccc1N=Cc1ccccc1	Mtb FBA inh 87.5 | Mtb FBA confirm inactive | GDH-TPI counter-2 inactive
CN(CC(=O)Nc1ccc(Cl)c(S(=O)(=O)N(C)C)c1)Cc1ccccc1	Mtb FBA inh 53.1 | Mtb FBA confirm active | GDH-TPI counter-2 active
CCN(CC)CCCNC(=O)CCC(=O)Nc1ccc2nc(N3CCC(C)CC3)cc(C)c2c1	Mtb FBA inh 65.2 | Mtb FBA confirm inactive | GDH-TPI counter-2 inactive | GDH-TPI DR 1.26
Cc1cc(C(=O)NNC(=O)c2ccccc2F)c2ccccc2n1	none (no result: RecA splice inh)
COc1ccc(CNC(=O)C2(C)Cc3c(-c4ccccc4)ccnc3O2)cc1OC (configuration not stated)	none (no result: RecA splice inh, Mtb bLac sens, UGM FP inh, Rv3671c protease)
CC(C)=Cc1oc2ccc([N+](=O)[O-])cc2c1N1CC(C)OC(C)C1 (configuration not stated)	none
Cc1occc1C(=O)n1cnc2ccccc21	none (no result: Mtb FBA inh, GDH-TPI counter-1)
COc1ccc2oc(C(=O)OC(C)C(=O)N(C)c3ccccc3)c(C)c2c1 (configuration not stated)	Mtb FBA inh 31 | Mtb FBA confirm active | GDH-TPI counter-2 active
COc1ccc2oc(C(=O)OCC(=O)N3CC(C)CC(C)C3)c(C)c2c1 (configuration not stated)	Mtb FBA inh 31 | Mtb FBA confirm 57 | GDH-TPI counter-2 51
CC(=O)Nc1cc2nn(-c3ccccc3)nc2cc1C	Mtb FBA inh 90 | Mtb FBA confirm 200 | GDH-TPI counter-2 159
COc1ccc(-c2cc(C(=O)NCC3CCCO3)c3ccccc3n2)cc1 (configuration not stated)	Mtb FBA inh 46 | Mtb FBA confirm 178 | GDH-TPI counter-2 173
N#Cc1ccc(OCC(=O)NNC(=O)C2CCCCC2)cc1	Mtb FBA inh 30 (no result: RecA splice inh) | Mtb FBA confirm inactive | GDH-TPI counter-2 inactive
COc1cccc(CN2CCN(C(=O)c3cc(-c4ccncc4)nc4ccc(C)cc34)CC2)c1	none
Nc1nc2ccccc2cc1S(=O)(=O)c1ccccc1	Mtb FBA inh 51.3 | Mtb FBA confirm 115.7 | GDH-TPI counter-2 98.0
CNc1ccccc1C(=O)OCC(=O)N1CCc2ccccc2C1	Mtb FBA inh 63 (no result: RecA splice inh, Mtb bLac sens, UGM FP inh, Rv3671c protease) | Mtb FBA confirm inactive | GDH-TPI counter-2 inactive
COCCCNC(=O)CCC(=O)Nc1ccc2nc(N3CCOCC3)cc(C)c2c1	Mtb FBA inh 88 | Mtb FBA confirm inactive | GDH-TPI counter-2 inactive
COc1ccc(NC(=O)c2cnc3sccn3c2=O)cc1	none
O=C(c1cc(COc2cccc3cnccc23)on1)N1CCCC(CCCO)C1 (configuration not stated)	Mtb FBA inh 30 | Mtb FBA confirm 192 | GDH-TPI counter-2 132
CCOC(=O)c1ccc2[nH]c(C)cc(=O)c2c1	Mtb FBA inh 36.3 | Mtb FBA confirm active | GDH-TPI counter-2 196.2
CC(=O)Nc1ccc(S(=O)(=O)NCCc2cn3nc(C)c(C)nc3n2)cc1	Mtb FBA inh 42.6 | Mtb FBA confirm 59.3 | GDH-TPI counter-2 49.3
CC(=O)COc1cc(C)cc2oc(=O)cc(-c3ccccc3)c12	none
COc1ccc2cc3cc(C(=O)NC4CC4)sc3nc2c1	Mtb FBA inh 101.8 | Mtb FBA confirm 129.5 | GDH-TPI counter-2 117.1
Cc1coc2c1c(C)cc1oc(=O)c(CC(=O)N[C@@H](CC(C)C)C(=O)O)c(C)c12	Mtb FBA inh 79.0 | Mtb FBA confirm 177.0 | GDH-TPI counter-2 141.2
Cc1cccc(NC(=O)COC(=O)CCc2ccc(S(=O)(=O)N3CCOCC3)cc2)c1C	none
